Results from PubChem BioAssay AID1851 (National Center for Advancing Translational Sciences (NCATS), 2009).
The whole screen tested about 16,000 compounds, of which about 5,800 (36%) were called active. Roughly 23% stayed inconclusive and do not appear here. This is one part of the list. Values without a mark were called inactive. Calls follow the shape of the dose curve; as a rule, active = well fitted curve in the direction sought with a large enough effect; inconclusive = small, poorly fitted or top-dose-only effect, or effect the other way; inactive = no such curve, though single readings can be large or run the other way.

target: Cytochrome P450 2C19 (Homo sapiens) (UniProt P33261); assay: Cytochrome panel assay with activity outcomes; details: recombinant CYP, pro-luciferin dealkylation, luminescence, p450-cyp2c19; series mostly up to 57.1 µM; activity, negative = inhibition: at the top concentration
% is scaled to controls: 0 for no effect and ±100 for the full control effect.

Sequence of Cytochrome P450 2C19 (Homo sapiens) (P33261 whole entry, looked up): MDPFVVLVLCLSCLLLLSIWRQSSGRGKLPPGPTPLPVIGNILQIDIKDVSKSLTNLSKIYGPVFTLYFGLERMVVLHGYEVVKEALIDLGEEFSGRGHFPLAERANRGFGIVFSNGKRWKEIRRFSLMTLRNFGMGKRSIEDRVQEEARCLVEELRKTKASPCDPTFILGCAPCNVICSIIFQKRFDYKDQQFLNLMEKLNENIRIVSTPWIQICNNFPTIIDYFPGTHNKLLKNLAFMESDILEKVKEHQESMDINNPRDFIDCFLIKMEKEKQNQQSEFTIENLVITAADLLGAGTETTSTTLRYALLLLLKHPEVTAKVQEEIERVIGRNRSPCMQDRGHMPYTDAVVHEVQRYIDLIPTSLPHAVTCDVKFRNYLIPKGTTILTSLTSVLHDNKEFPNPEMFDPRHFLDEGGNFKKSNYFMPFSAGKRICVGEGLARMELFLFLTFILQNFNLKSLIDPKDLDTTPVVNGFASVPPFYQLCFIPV

SMILES | AC50 | activity, negative = inhibition
COC(=O)C1(CC(C)C)C=C2C(=C(c3ccccc3)C(=O)C2C)CN1 (centres undefined) | 39.8 µM (active) | –
Cc1ccc(S(=O)(=O)c2cc3ccccc3oc2=Nc2ccc3c(c2)OCO3)cc1 | 4.47 µM (active) | –
O=C(CCc1nc(-c2ccccc2)c(-c2ccccc2)o1)OCc1ccc(Cl)cc1 | 6.31 µM (active) | –
c1ccc(-c2nnn(CCN3CCCCC3)n2)cc1 | 1.26 µM (active) | –
Cc1nc2sccc2c(=O)n1-c1cccc(Cl)c1 | 0.794 µM (active) | –
CN(C)CCCN1CCC2(CCC(C(C)(C)C)CC2)CC1 | – | 40.8% [at 11.4 µM]
CC(=O)OC[C@@H]1O[C@@H](O/N=C2/C[C@@H](O)[C@@H](O)[C@@H]3[C@@H]4C(=O)N(C5CCCCC5)C(=O)[C@H]4CC[C@@H]23)[C@H](OC(C)=O)[C@H](OC(C)=O)[C@@H]1OC(C)=O | – | 2.25% [at 11.4 µM]
CC(C)c1ccc(/C=N/NC(=O)CN(c2cccc(Cl)c2Cl)S(C)(=O)=O)cc1 | 15.8 µM (active) | –
Cc1ccc(-c2ccc(/C=N/NC(=S)Nc3ccccc3)o2)cc1[N+](=O)[O-] | 7.94 µM (active) | –
Cn1c(C[C@@H](O)c2nc3ccccc3n2C)nc2ccccc21 | – | -23.7% [at 11.4 µM]
O=S(=O)(c1ccccc1)N1CCN(c2cc(-c3ccccc3)nc3ncnn23)CC1 | 11.2 µM (active) | –
O=C(O)CSc1cc(C(F)(F)F)nc(-c2ccccn2)n1 | – | 18%
O=C(Cc1ccccc1)Nc1nc2ccc(Cl)cc2c2nc(-c3ccco3)nn12 | 1.58 µM (active) | –
CSc1ncnc2c1ncn2[C@@H]1O[C@@H](CO)[C@H](O)O[C@@H]1O | – | 41% [at 11.4 µM]
COc1ccc(/C=C/C(=O)Oc2cccc(/C=N/NC(=O)COc3c(C)cccc3C)c2)cc1 | – | -25%
Cc1ccc(S(=O)(=O)NC(=O)OC23COCN2COC3)cc1 | – | 12.8% [at 11.4 µM]
Cc1nc2cnc(N3CCNCC3)nc2n(Cc2cccs2)c1=O | – | -13.3%
O=C1Nc2ccccc2C1=Nc1cccc2ncccc12 | – | 27.9% [at 11.4 µM]
Cn1cc(-c2nc3cnc(N4CCNCC4)nc3n(C)c2=O)c2ccccc21 | 10 µM (active) | –
O=C(NC1CCCC1)c1cnn2c(C(F)(F)F)cc(-c3ccco3)nc12 | 11.2 µM (active) | –
CN(C)c1ccc(-c2cc(N(C)Cc3ccco3)ncn2)cc1 | 10 µM (active) | –
COC(=O)CSc1nc(C)cc(C(F)(F)F)c1C#N | 25.1 µM (active) | –
CC(C)Oc1ccc(CNC(=O)CC(c2ccccc2)c2cc(Cl)ccc2O)cc1 (centres undefined) | 1.78 µM (active) | –
CN(Cc1ccccc1)C(=O)CC(c1ccccc1)c1cc(Cl)ccc1O (centres undefined) | 1.78 µM (active) | –
C=CCn1c(SCc2ccccc2)nc2scc(-c3ccc(C)o3)c2c1=O | – | -28.8%
C#CCCCO/N=C1/C[C@@H](O)[C@@H](O)[C@@H]2[C@@H]3C(=O)N(C4CCCCC4)C(=O)[C@H]3CC[C@@H]12 | – | -32.2% [at 11.4 µM]
COc1ccc(-c2nnc(-c3cccnc3)o2)cc1 | 17.8 µM (active) | –

SMILES | AC50 | activity, negative = inhibition
CCOC(=O)N1CCN(C(=O)c2ccc3c(=O)n(-c4ccc(OC)cc4)c(=S)[nH]c3c2)CC1 | – | -5.12%
NC(Cc1ccccc1)=NCC(=O)O | – | 18.2% [at 11.4 µM]
Cc1noc(C)c1-c1cncnc1N(C)Cc1ccco1 | 2.51 µM (active) | –
COc1ccc(Oc2ncc3nc(-c4cccs4)c(=O)n(-c4ccccc4)c3n2)cc1 | – | -13.1%
CCCCc1ccc(NC(=S)NCc2cccs2)cc1 | 3.55 µM (active) | –
c1cncc(CNCc2cccnc2)c1 | – | 5.45% [at 11.4 µM]
CO[C@H]1COC(=O)[C@@H](C)COC(=O)[C@@H](COCc2ccccc2)NC(=O)C/C=C\[C@H]1C | – | 37.5% [at 11.4 µM]
CC1CCC(C(C)C)C(OCC(O)CN2CCN(Cc3ccccc3)CC2)C1 (centres undefined) | 3.55 µM (active) | –
CCc1ccccc1NC(=O)c1nnn(CC(=O)Nc2ccccc2C)c1N | – | -8.56%
COc1ccc(-n2c(=O)c(-c3cccs3)nc3cnc(Oc4ccccc4)nc32)cc1 | – | -6.86%
COCCn1c(=O)c(-c2ccc(OC)cc2)nc2cnc(N3CCOCC3)nc21 | – | 1.17%
O=C(CN1C(=O)NC2(CCCC2)C1=O)NCCC1=CCCCC1 | 14.1 µM (active) | –
CN(c1ccccc1)c1ccc(/C=c2\s/c(=C(/C#N)C(=O)C(C)(C)C)n(Cc3ccco3)c2=O)cc1 | 1.78 µM (active) | –
CCCCS(=O)(=O)NC1=NCN(Cc2ccco2)CN1 | – | 6.47%
COc1ccc(/C=N/NC(=O)CCCOc2ccc(Cl)cc2Cl)cc1[N+](=O)[O-] | 1 µM (active) | –
C#CCCCC(=O)Nc1ccccc1 | – | -21.6%
Cn1cccc1C(=O)N1CCC2(CC1)CN(c1ccncc1)C2 | 1.26 µM (active) | –
N#Cc1ccc(OC(=O)c2ccc(N=C(N)N)cc2)cc1 | – | 14.4% [at 11.4 µM]
COC(=O)COc1ccsc1C(=O)OC | – | -18.3%
COc1ccc(C2CC(=O)c3cnc(Nc4cc(C)cc(C)c4)nc3C2)cc1 (centres undefined) | 11.2 µM (active) | –
C=CC(=O)NC(NC(=O)C=C)c1ccc(Br)cc1 | 15.8 µM (active) | –
O=C(c1cccc(F)c1)N1CCC2(CC1)CCN(c1ccncc1)CC2 | – | -19%
CC(C)NC(=O)N1CCC2(CC1)CCN(C(=O)c1ccncc1)CC2 | – | 29.5%
O=C(c1cc(C(F)(F)F)cc(C(F)(F)F)c1)N1CCC2(CC1)CN(c1ccccc1)C2 | – | -14.2%
Oc1ccc2ccccc2c1C=NCc1c(O)ccc2ccccc12 | – | -16.5% [at 11.4 µM]
COC(=O)c1ccc(N2CCN(c3ccccc3)CC2)c(NC(=O)C2CC2)c1 | – | -20.9%
O=C(O)c1ccccc1C1c2ccccc2Oc2ccccc21 | – | 9.43% [at 11.4 µM]
